Among all 38,000 compounds or so, about 1,200 (3.2%) showed an effect of 50% or more. The median lay at about -58%. The full list was thinned out, with strong results kept by preference.

The test system of this experiment is Plasmodium falciparum. The experiment in a line: Calibr Malaria Delayed Death Assay SOP. The format is functional, organism-based. On the set-up: scale not given: in the data most compounds retested in dose-response had high values. As to conditions: concentration 4.99e-06 (unit not given; other assays of the set use mol/L).
On to `CC(C)c1nc(N2CC(N3CCCCC3C)C2)c2cnn(C)c2n1` (stereo not given), for which the “Percent Effect” value is -59.85%.

Take `O=C(O)C(F)(F)F.O=C(O)C(F)(F)F.O=C(c1ccnnc1)N1CCN(Cc2cccnc2)c2ncccc2C1`: the “Percent Effect” value is -70.53%. Under `Cn1c(CN2CCCC(N3CCCCCC3)C2)cc(=O)n(C)c1=O` (stereo not given) stands -10.45%. For `Cc1cc(N(C)CCCn2cccn2)nc(N)n1`, the “Percent Effect” value was 23.74%.

For `CCCN1CCc2nc(N3CCOCC3)nc(NC(C)C)c2C1`, the “Percent Effect” value is -40.15%. Under `Cc1[nH]c(=O)[nH]c(=O)c1CN1CCCC(CCc2ccc(F)c(F)c2)C1` (stereo not given) stands -43.91%. Under `CCN(CC1CN(Cc2ncc[nH]2)CCO1)c1cccnn1` (stereo not given) stands -7.517%. Under `O=C(NCc1cnn2cccnc12)c1cccc(CC2CCNCC2)c1` stands 65.91%; under `CCCOC1Sc2nnc(C)n2N=C1c1ccccc1` (stereo not given), -105.9%; under `COc1ccc(C(N)=O)cc1NCc1nc(-c2cccs2)oc1C`, -37.05%. As for `CN(C)CCN(Cc1ccc(Cl)cc1)C(=O)c1ccncc1`, the “Percent Effect” value was found to be 51.29%. Under `CC(C)c1cc(NC(=O)c2ccc(C(=O)NC(C)(C)C)cc2)[nH]n1` stands 62.94%; under `Cc1ccc(CN2CCC3(CC2)CCN(Cc2ccoc2)CC3)cc1.O=C(O)C(F)(F)F.O=C(O)C(F)(F)F`, 92.5%; under `CN(C)CCn1c2c(ccc1=O)CC(NC(=O)c1cnccn1)CC2.O=C(O)C(F)(F)F` (stereo not given), -12.74%. As for `Cc1nc(NCc2ccc(C)o2)cc(C2CCNCC2)n1`, the “Percent Effect” value is -133.8%. To `O=C(NCC(O)c1ccc(Cl)c(F)c1)NC1CC=CC1` (stereo not given) belongs -17.82%; to `CS(=O)(=O)N1CCO[C@@H]2CN(C(=O)C3CCOC3)CC[C@@H]2C1` (stereo not given in full), -33.97%; to `COC1CCN(C(=O)Nc2ccccc2)CC(=O)N(C)c2ccccc21` (stereo not given), -65.05%. To `CCC(=O)N1CCC2(CCN(Cc3cccc(F)c3)CC2)CC1.O=C(O)C(F)(F)F` belongs -165.1%; to `Cc1cc(C)cc(NC(=O)c2cnc(N3CCN(C)CC3)nc2C)c1`, -105.5%. Take `Cc1cc(=O)n2nc(Oc3cccc(I)c3)sc2n1`: the “Percent Effect” value was 55.78%. Under `CS(=O)(=O)CCCNC1(c2ccc(Br)cc2)CCC1` stands 77.64%. To `O=C(O)C(F)(F)F.c1cnc(NC2COC3(CCN(Cc4cccs4)CC3)C2)nc1` (stereo not given) belongs -52.55%; to `CN1C(=O)C2(CCN(c3nccc4occc34)CC2)c2ccccc21`, -46.41%; to `O=C(Nc1ccccc1OC1CCOC1)c1ccon1` (stereo not given), -94.04%. Under `COc1cccc(CNC(C)c2ccc(-n3ccnc3)cc2)c1OC.Cl` (stereo not given) stands 16.61%.

With `CCC[C@H]1CN(S(=O)(=O)c2cc(C)ccc2F)C[C@@H]1N`, the “Percent Effect” value stood at 52.25%. Turning to `CC(C)=CCN1CCN(Cc2cccc(C)n2)CC1CCO` (stereo not given), the “Percent Effect” value is -53.69%.

`Cc1cc(CN2CCCC2)cc(Oc2ccc3c(c2)CC(CN)O3)c1` (stereo not given): the “Percent Effect” value was 26.4%. With `Cc1c(C(=O)NCC(C)(C)S(C)(=O)=O)cccc1-c1ccccn1`, the “Percent Effect” value is given as -72.33%.

On to `CC(C)(C)C1CC(=O)Nc2c1cnn2Cc1ccco1` (stereo not given), for which the “Percent Effect” value is -56.11%. Take `CCS(=O)(=O)c1ccccc1C(=O)N1CCCC(n2cccn2)C1` (stereo not given): the “Percent Effect” value amounted to -21.75%. Regarding `O=C(CCc1ccsc1)NCC1CCN(Cc2cccs2)CC1`, the “Percent Effect” value is recorded as 58%. On to `Cc1ocnc1C(=O)N1CC[C@@H](O)[C@@H](O)[C@H](N2CCC(F)(F)CC2)C1`, for which the “Percent Effect” value is given as -140.1%. Turning to `CCS(=O)(=O)N1CCc2ccc(NC(=O)NC(C)(C)C)cc21`, the “Percent Effect” value is listed as -106.6%. Under `CC(C)N(C)Cc1cn2c(n1)CN(C(=O)c1ccc[nH]1)CC2` stands -50.23%; under `CC(C)c1cc(Br)ccc1NC(=O)NC(C)(CO)CO`, -72.51%.

With `Cc1csc(N2CCCN(C(=O)Cc3ccc(C)s3)CC2)n1`, the “Percent Effect” value is given as -98.4%. Under `CN[C@@H](C)C(=O)N(Cc1cccc(C)c1)Cc1ccccc1OC` stands 83.47%; under `O=C(COCC1CCCO1)N(Cc1cccnc1)c1ccc(F)cc1` (stereo not given), -38.29%; under `CC1CS(=O)(=O)CCN1Cc1ccccc1N(C)C` (stereo not given), -5.29%. Under `Cc1cnc(NC(=O)C(C)Oc2ccc3c(c2)OCO3)s1` (stereo not given) stands -125.5%; under `Cc1cc(CN(C)c2nc(-c3ccco3)nc3c2CCN(C)CC3)on1`, -7.108%. Consider `NC(=O)N1C[C@H](NC(=O)c2cscn2)[C@@H]2OCCC[C@@H]21`, for which the “Percent Effect” value is -29.66%. Under `COc1ccc(C(C)=O)cc1CN1CCn2cccc2C1C` (stereo not given) stands -51.16%; under `O=c1c(NCc2ccco2)c(NCC(O)CN2CCOCC2)c1=O` (stereo not given), -219.4%; under `COCCN1CCC(c2nc3ccc(NC(C)C)cn3n2)CC1.O=C(O)C(F)(F)F`, -58.6%. To `O=C(CCc1cccnc1)N1CCC2(CCN(CC3CCCC3)C2)C1.O=C(O)C(F)(F)F.O=C(O)C(F)(F)F` (stereo not given) belongs 15.87%. As to `O=C(O)C(F)(F)F.O=C(c1cnccn1)N1C[C@@H](OCc2ccncc2)[C@@H]2OCCC[C@@H]21`, the “Percent Effect” value was -88.13%.

Consider `Fc1ccc(Oc2ccc(CNCC3CNc4ccnn4C3)cn2)cc1` (stereo not given), for which the “Percent Effect” value is given as -107.9%. Under `CN(C)S(=O)(=O)N1CCCC(c2cccc(Cc3ccc(Cl)cc3)n2)C1` (stereo not given) stands -15.18%. To `c1cnnc(N2CCCC2CNc2ncnc3ccsc23)c1` (stereo not given) belongs -78.5%; to `CC(C)Oc1ccc(C(=O)N2CCCC2c2cnn(C)c2)cn1` (stereo not given), -40.89%; to `CN(C)CC1(O)CCN(C(=O)c2cnc(-c3ccccn3)nc2)C1` (stereo not given), -83.84%. To `CC(C)c1nn(C)c(N2CCOCC2)c1CNCc1cscn1` belongs -74.61%; to `O=C(NCCC(O)c1ccoc1)Nc1cccs1` (stereo not given), -113.5%.

For the compound `c1ccc(-c2nnc([C@H]3CCN(C4CCOCC4)C3)o2)cc1`, the “Percent Effect” value is listed as -0.6483%.

On to `COc1cccc(CC(=O)N2CC[C@@H]3CN(C)S(=O)(=O)[C@@H]3CC2)c1`, for which the “Percent Effect” value is recorded as -25.41%. To `CS(=O)(=O)NCC1CCCCN1Cc1ccccc1C#N` (stereo not given) belongs -35.93%. `N#Cc1c(CN2CCCC2Cn2cccn2)cn2ccccc12` (stereo not given): the “Percent Effect” value is given as -64.03%.

Values taken from ChEMBL document CHEMBL3988442, “University of Dundee, Small-Polar-MMV Screening Library” (2021).
